Laboratory results reported in PubChem BioAssay (NCI).
Compounds without any hit were thinned out: in the full panel of roughly 79,000, 15% have a hit. Cut-off read from the data, not from the text of the source: active = growth inhibition above about 70%; inactive = the rest.

Key:
[1] = NCI Yeast Anticancer Drug Screen. Data for the rad50 strain (AID 155);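 note: 0% = growth of vehicle-only cultures of the same strain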; settings: S. cerevisiae rad50 strain growth inhibition; at 50.0 µM; stronger effect = higher value
How it was run: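 Vehicle-treated cultures provide the reference for the growth inhibition reported for compound-exposed, repair-deficient yeast.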

[2] = NCI Yeast Anticancer Drug Screen. Data for the mec2-1 strain (AID 157); settings: S. cerevisiae mec2-1 strain, at 50.0 µM, stronger effect = higher value
How it was run: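 Mutant yeast (mec2-1) grown with compound; growth inhibition relative to vehicle control reported.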

[3] = NCI Yeast Anticancer Drug Screen. Data for the sgs1 mgt1 strain (AID 161);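 note: 0% = growth of cultures given vehicle only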; settings: S. cerevisiae sgs1 mgt1 strain, at 50.0 µM, stronger effect = higher value
How it was run: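 Growth of a repair-deficient yeast mutant was monitored after compound treatment and expressed as inhibition relative to vehicle-treated cultures.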

[4] = NCI Yeast Anticancer Drug Screen. Data for the cln2 rad14 strain (AID 165);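 note: 0% = growth equal to vehicle treated cultures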; settings: S. cerevisiae cln2 rad14 strain, at 50.0 µM, stronger effect = higher value
How it was run: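 Readout is yeast growth inhibition versus vehicle-treated controls, using a strain with cln2 and rad14 alterations exposed to compound.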

[5] = NCI Yeast Anticancer Drug Screen. Data for the bub3 strain (AID 167); settings: S. cerevisiae bub3 mutant strain, at 50.0 µM, stronger effect = higher value
How it was run: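 Mutant yeast screening strain plus compound; vehicle-treated cultures serve as the 0% inhibition reference.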

[6] = NCI Yeast Anticancer Drug Screen. Data for the mlh1 rad18 strain (AID 175); settings: S. cerevisiae mlh1 rad18 strain growth inhibition; at 50.0 µM; stronger effect = higher value
How it was run: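 Genetically defined yeast (DNA repair-deficient) exposed to compounds; growth inhibition determined relative to vehicle.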

Measured: growth inhibition

O=C(CCN1CCOCC1)Nc1ccc(F)cc1F
inactive: [1] -18.8% | [2] 3.35% | [3] -3.15% | [4] 7.25% | [5] -36.5% | [6] -6.1%

O=C(O)/C=C/c1c(Cl)cccc1Cl
inactive: [1] -14.6% | [2] -8.05% | [3] -11.9% | [4] -37.2% | [5] -18.1% | [6] -5.8%

COc1cc(/C=N/n2c(C)cc(C)c(C#N)c2=O)cc(OC)c1OC
inactive: [1] -11.9% | [2] 12.9% | [3] -3.4% | [4] 9.1% | [5] -1.05% | [6] -25.4%

CCN(CC)CCCC(C)NCc1ccnc2cc(Cl)ccc12 (stereo unspecified)
inactive: [1] -3.35% | [2] -8.05% | [3] 5.95% | [4] -21.4% | [5] 1.65% | [6] 25.4%

CCC(SC(CC)(CC(C)C)C(N)=O)C(N)=O (stereo unspecified)
inactive: [1] 4.1% | [2] -5.65% | [3] 15.8% | [4] -53% | [5] 6.9% | [6] -14.4%

COC(=O)C(=O)CC(=O)CCn1ncc(Cl)c(Cl)c1=O
inactive: [1] -14.3% | [2] -25.4% | [3] -1.3% | [4] 6.45% | [5] -13.6% | [6] -17.7%

COc1cccc2c1CCC(=O)C2C (stereo unspecified)
inactive: [1] 35.1% | [2] -0.9% | [3] 14.3% | [4] -5.45% | [5] 13.6% | [6] 22.9%

O=C(O)CN1CCN(CC(=O)O)CCN(CC(=O)O)CCN(CC(=O)O)CC1
inactive: [1] -7.95% | [2] -0.55% | [3] 2.9% | [4] -17.6% | [5] 20.4% | [6] 21.6%

Cc1nc(-c2cccnc2)sc1C(=O)/C=C/c1cccc([N+](=O)[O-])c1
inactive: [1] 27.1% | [2] 10.6% | [3] 23.9% | [4] 32.2% | [5] 5.6% | [6] 38.9%

CC1CCCC(=O)CC1 (stereo unspecified)
inactive: [1] 7.35% | [2] 9.85% | [3] -2.85% | [4] 16.3% | [5] -0.45% | [6] 6.5%

O=c1ccc2ccc(O)cc2o1
inactive: [1] -1.45% | [2] -6.7% | [3] 0.9% | [4] 2.05% | [5] -4.65% | [6] -11.8%

O=C(Nc1cccc2ccccc12)OCCBr
inactive: [1] 6.85% | [2] -9.95% | [3] 3.25% | [4] 7% | [5] -10.2% | [6] -7.4%

Oc1ccc2ccccc2c1
inactive: [1] -10.3% | [2] -27.8% | [3] -14.8% | [4] -21.4% | [5] -16.4% | [6] 20.9%

N#CC(Nc1ccccc1)c1ccc(C(C#N)Nc2ccccc2)cc1 (stereo unspecified)
inactive: [1] 3.2% | [2] 8.2% | [3] -45.2% | [4] -21.1% | [5] -16.2% | [6] -34.2%

c1ccc(-c2c(-c3cccs3)[nH]c(-c3cccs3)c2-c2ccccn2)nc1
inactive: [1] -6.7% | [2] 17.1% | [3] 45.7% | [4] -29.4% | [5] -6.6% | [6] -57%

C=Cc1ccc(C)[n+](C[Si](C)(C)O[Si](C)(C)C)c1
inactive: [1] -7.75% | [2] -39% | [3] -8.95% | [4] 19.4% | [5] -22.9% | [6] -20.7%

O=C1CN(Cc2ccc(Cl)cc2)CC(=O)N2CCCN12
inactive: [1] 20.8% | [2] 8% | [3] 19.7% | [4] 18.2% | [5] 10.8% | [6] 16.4%

CC1CCCC(C)N1 (stereo unspecified)
inactive: [1] 2.5% | [2] -9.05% | [3] -1.75% | [4] -1.95% | [5] 1.5% | [6] 10.8%

Clc1cccc(C=NC23CC4CC(CC(C4)C2)C3)c1Cl
inactive: [1] -20.2% | [2] -36.5% | [3] -40.3% | [4] -6% | [5] -22.6% | [6] -10.2%

COc1ccc(C2ON(c3ccccn3)CC=C2C)cc1 (stereo unspecified)
inactive: [1] 12.4% | [2] -9.25% | [3] 12.6% | [4] 12.2% | [5] -2.45% | [6] 6.55%

O=c1[nH]c2cc(Cl)c([N+](=O)[O-])cc2c2ccccc12
inactive: [1] 15.1% | [2] -7.35% | [3] 4.35% | [4] -42% | [5] -11.2% | [6] -0.25%
